LDHA inh: qHTS assay for inhibitors of human lactate dehydrogenase; purified LDHA, NADH/diaphorase-resazurin fluorescence; active compounds read low; activity change, % (values are at about 110 or 230 µM); 0.15% of 480,000 active; AID 1347041, 2019; in the data active = activity change below about -30%; inconclusive = mostly about -25% to -30%;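 also: plate controls were DMSO wells for no effect and wells without enzyme for full effect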
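Enzyme activity of human lactate dehydrogenase 5 (2 nM; 0.06 mM NADH, 0.2 mM pyruvate, 5 min, RT) is measured via a resazurin/diaphorase fluorescence readout of residual NADH.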
PI4K2A block: qHTS for small molecular inhibitors of PI4K2A | AID 1346378, 2018 | activity change, negative = inhibition, % at 76.9 µM | purified PI4K2A, ADP-Glo luminescence, 1 h; active compounds read low | 0.13% of 420,000 active | Phosphatidylinositol 4-kinase type 2-alpha (Homo sapiens), Q9BTU6; in the data active = activity change below about -50%; inconclusive = mostly about -30% to -49%;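 also: -100% = wells without enzyme as full effect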
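In this quantitative HTS, ADP production by PI4K2A was quantified luminescently after 1 h at ambient temperature; 100 microM adenosine served as plate-quality control.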
TrxR1 substrate: qHTS Assay for Substrates of Mammalian Selenoprotein Thioredoxin Reductase 1 (TrxR1): qHTS; Thioredoxin reductase 1, cytoplasmic (Rattus norvegicus), O89049; purified TrxR1 substrate turnover, NADPH consumption readout; Potency, µM (top dose mostly 114 µM), for inactives: top-dose activity change, negative = substrate turnover; 0.01% of 390,000 active; AID 588456, 2011; also: potency is read from the fitted curve at half-maximal effect; nearly all actives have a fitted effect of over 50% in size
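Rat TrxR1, dispensed at 90 nM, was prereduced with 400 uM NADPH (final) for 5 min at ~22 deg C, then incubated with compound 15 min before 400 uM selenite. A first-read NADPH fluorescence drop versus no-compound background flagged substrates.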
TrxR1 inh: qHTS Assay for Inhibitors of Mammalian Selenoprotein Thioredoxin Reductase 1 (TrxR1): qHTS; Potency, µM (doses to about 114 µM), for the others: at the highest dose activity change, negative = inhibition, hits mostly inhibitors; 1% of 390,000 active; recombinant rTrxR1, NADPH fluorescence consumption, selenite substrate; Thioredoxin reductase 1, cytoplasmic (Rattus norvegicus), O89049; AID 588453, 2011; also: potency is read from the fitted curve at half-maximal effect; nearly all actives have a fitted effect of over 65% in size
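Rat TrxR1 (90 nM in the dispensed reagent) was pre-reduced with 400 uM NADPH for 5 min at room temperature, then incubated with compound for 15 min. After 400 uM selenite was added, NADPH fluorescence (Ex 340/Em 450 nm) was followed for 8 min.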
GALK inh: qHTS Assay for Inhibitors of Human Galactokinase (GALK); Potency, µM (top dose mostly 57.5 µM), for inactives: at the top dose activity change, negative = inhibition, hits mostly inhibitors; P51570; Purified GALK, Kinase-Glo residual ATP luminescence; 0.007% of 270,000 active; also: potency is read from the fitted curve at half-maximal effect
Target sequence (P51570 whole entry, looked up): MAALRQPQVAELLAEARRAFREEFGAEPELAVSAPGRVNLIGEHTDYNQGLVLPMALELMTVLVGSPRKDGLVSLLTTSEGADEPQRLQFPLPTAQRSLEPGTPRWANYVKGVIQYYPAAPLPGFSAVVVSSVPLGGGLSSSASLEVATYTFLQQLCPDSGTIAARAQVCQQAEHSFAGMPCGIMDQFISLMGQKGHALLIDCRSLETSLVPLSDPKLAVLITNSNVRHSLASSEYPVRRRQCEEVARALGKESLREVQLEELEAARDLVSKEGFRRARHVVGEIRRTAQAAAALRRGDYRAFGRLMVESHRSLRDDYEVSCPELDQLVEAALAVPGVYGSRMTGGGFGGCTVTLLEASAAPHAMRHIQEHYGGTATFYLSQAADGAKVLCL
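Luminescence from leftover ATP (Ultra-Glo luciferase/luciferin) served as read-out after a 1 h room-temperature reaction of 5 nM GALK with 35 uM ATP and 100 uM galactose.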
Integrin act MD: qHTS for Activators of Integrin-Mediated Alleviation for Muscular Dystrophy; alpha7betagal myoblasts, beta-gal FDG fluorescence, 48 h; Potency, µM (top dose mostly 38.3 µM), for inactives: at the highest dose activation, most hits filed as activators; 0.064% of 350,000 active; AID 624291, 2012;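 also: potency is read from the fitted curve at half-maximal effect; 100% = response of the positive control SU9516; nearly all actives have a fitted effect of over 60% in size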
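Alpha7betagal+/- myoblasts (passage 13) were plated 16-24 hr, then exposed to compounds (1:260 dilution of DMSO stock) for 48 hours at 37C. After MPER lysis, β-galactosidase reporter activity was read as FDG fluorescence (ex 480/em 540) after 30 minutes.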
Numbers without * were called inactive; ? = inconclusive; · = no result shown; ! = not active in a repeat; [ ] = remark or other dose. This is a sample that favours compounds with a hit; in the whole collection about 1.1% have one here. Unless noted, calls follow the shape of the dose curve; as a rule, active = well fitted curve in the direction sought with a large enough effect; inconclusive = small, poorly fitted or top-dose-only effect, or another doubt; inactive = no such curve, though single readings can be large; an effect the other way counts as inactive or inconclusive. Unless noted, % is scaled to controls: 0 for no effect and ±100 for the full control effect.

SMILES	LDHA inh	PI4K2A block	TrxR1 substrate	TrxR1 inh	GALK inh	Integrin act MD
COc1ccc(C(=O)Oc2ccc3c(C)cc(=O)oc3c2C(C)=O)cc1	-1.0	-0.5	-20.5%[57.1 µM]	6.8%[57.1 µM]	-1.9%	-12.6%
COc1ccc(-c2nc3ccc(Cl)cc3c(=O)n2Cc2ccccc2)cc1COc1ccc(NC(C)=O)cc1	2.0	·	·	·	·	·
Cc1cc(NC(=O)CN2CCCCC2)no1	-32.1*	-0.2	1.4%[57.1 µM]	-1.6%[57.1 µM]	8.9%	4.3%
COc1ccc(N2CC(C(=O)Nc3nnc(SCC(=O)NCc4ccco4)s3)CC2=O)cc1 (stereo unspecified)	-2.8	-13.2	6.0%	?	-6.2%	-23.9%
C=CCS(=O)(=O)c1ccc(Br)c2ccccc12	-4.5	·	·	·	·	·
CC(=O)NS(=O)(=O)c1ccc(NC(=O)/C=C/c2ccco2)cc1	-8.8	5.1	-6.0%[57.1 µM]	-4.3%	2.5%	1.9%
CCOC(=O)c1c(NC(=O)c2nc(S(C)(=O)=O)ncc2Cl)sc(C(C)=O)c1C	1.2	-2.6	4.4%	1.41µM*	·	·
Cc1ccc(CNC(=O)c2nc(S(=O)(=O)Cc3ccc(C)cc3)ncc2Cl)cc1	5.1	1.7	3.1%	?	·	·
CCC1CCCCN1S(=O)(=O)c1cc(-c2csc(C)n2)ccc1C (stereo unspecified)	-2.9	·	·	·	·	·
Oc1ccc(NCc2ccc(OCc3ccccc3)cc2)cc1	8.5	?	-10.5%	28.2µM*!	1.5%	-73.7%
COc1ccc(C(=O)CCN2CCc3cc(OC)c(OC)cc3C2)cc1	-3.5	6.9	-5.5%[57.1 µM]	0.891µM*	-3.7%	-71.2%
CCC(CC)NC(=O)NC(C)c1ccc(Br)cc1 (stereo unspecified)	-1.0	·	·	·	·	·
CCSC1(SCC)N=C(N)C2(C#N)C(c3ccc(OC)c(OC)c3OC)C12C#N (stereo unspecified)	-4.1	-3.5	-10.6%	44.7µM*	1.0%	-64.1%
CCOC(=O)CN1C(=O)S/C(=C/c2ccco2)C1=O	2.6	-0.7	-14.9%	-3.2%[57.1 µM]	1.0%	0.0%
CC(=O)N1CCN(C(C(=O)O)c2cn(Cc3ccccc3)c3cc(C(=O)O)ccc23)CC1 (stereo unspecified)	-0.5	·	·	·	·	·
Cc1ccc(C(=O)/C=C/c2ccc(-c3ccc(Cl)c(Cl)c3)o2)cc1	4.9	·	·	·	·	·
CCOC(=O)C1=C(C)OC2(O)c3ccccc3C(=O)C12O (stereo unspecified)	2.5	-52.4*	2.6%	24.4%	?	-14.8%
O=C(C=Cc1ccco1)c1ccco1	4.0	-7.9	12.7%[57.1 µM]	14.1µM*	·	-33.5%
CCCNC(=O)/C(C#N)=C/c1c[nH]c2ccccc12	13.2	·	·	·	·	·
Cc1sc2c(c1C)c1nc(-c3ccco3)nn1c(=O)n2CCc1ccccc1	-4.4	·	·	·	·	·
O=C1C=CC(=O)N1Cc1ccncc1	0.0	3.5	5.4%	?	·	1.7%
Cc1ccc(S(=O)(=O)N/N=C/c2ccc(O)c(O)c2)cc1[N+](=O)[O-]	2.7	3.6	1.5%	11.2µM*	-0.8%	-34.1%
Cc1ccc(CN(C(=O)CCCc2cccs2)C2CC2)cc1	3.0	·	·	·	·	·
COc1ccc(C(=O)NC(=S)Nc2ccc(S(N)(=O)=O)cc2)cc1	-3.9	1.2	7.5%[11.4 µM]	24.6%[11.4 µM]	0.3%	0.0%
Cn1nc(C(=O)OCCOc2ccccc2Cl)c2ccccc2c1=O	5.2	·	·	·	·	·
SMILES	LDHA inh	PI4K2A block	TrxR1 substrate	TrxR1 inh	GALK inh	Integrin act MD
COc1ccc(C(=O)C2C(=O)C(=O)N(Cc3ccco3)C2c2cccs2)cc1 (stereo unspecified)	-3.6	·	-13.8%	44.7µM*	·	·
NNC(=O)c1oc2nc(-c3ccco3)cc(-c3ccco3)c2c1N	5.6	-57.1*	7.9%[57.1 µM]	-9.1%[57.1 µM]	2.0%	-22.5%
Cc1cccc(Cl)c1OCCCn1ccnc1	-36.6*	-3.8	-3.2%	1.2%	-7.4%	-11.5%
CN(C)c1ccc(NC(=O)CSc2nnc(-c3ccco3)c(-c3ccco3)n2)cc1	10.1	-27.3	-10.0%	-27.0%	0.5%	-52.3%
CCOC(=O)/C(C#N)=C\c1cn(C)c2ccccc12	-2.0	-0.6	3.3%	17.3%[57.1 µM]	3.0%	9.9%
CCS(=O)(=O)c1ncc(Cl)c(C(=O)N2CCN(c3ccc(OC)cc3)CC2)n1	5.2	1.8	6.3%	3.16µM*	·	·
O=C(O)c1cc(Br)ccc1NS(=O)(=O)c1cccc2nsnc12	-47.4*	-0.5	-13.9%[57.1 µM]	-13.2%[57.1 µM]	-3.0%	10.8%
Cc1oc(-c2ccccc2F)nc1CS(=O)CC(=O)NC(C)C (stereo unspecified)	-15.4	2.6	0.7%	39.8µM*	·	·
O=C(N/N=C/c1ccc([N+](=O)[O-])o1)c1cc2c(ccc3ccccc32)o1	-3.9	0.6	3.2%	16.2%	4.1%	-39.2%
COc1ccccc1/C=C/C(=O)NNC(=O)c1cc(C)oc1C	-1.0	3.8	0.5%	-16.2%	·	16.8%
CC(NC(=O)CCl)c1ccc(Cl)c(Cl)c1 (stereo unspecified)	-5.3	7.5	-3.1%	39.8µM*	-0.2%	-45.9%
Cc1ccc(NC(=O)c2sccc2C)cc1I	3.6	·	·	·	·	·
Cc1ccc(N2C(=O)C3C4C=CC(CNC(=S)Nc5cccc(Cl)c5)(O4)C3C2=O)cc1 (stereo unspecified)	-3.7	4.6	-14.2%	7.94µM*	0.0%	-30.0%
CC(C)COC(=O)NCC12C=CC(O1)C1C(=O)N(c3ccc(Cl)cc3)C(=O)C12 (stereo unspecified)	-12.6	-6.8	13.3%[57.1 µM]	14.1µM*	0.4%	-36.6%
Cc1ccc(C(=O)Nc2ccc(C(=O)N3CCCCC3)cc2)o1	-16.7	-52.8*	-7.6%	2.5%	17.8%	-11.1%
COc1ccc(COC[C@H](C)[C@H](O)[C@@H](C)[C@H]2OC(=O)[C@@H]2C)cc1	-12.7	-0.2	-3.4%	7.94µM*!	·	24.8%
OC(CNCC(c1ccco1)N1CCCCC1)c1ccccc1 (stereo unspecified)	-30.6*	9.5	-7.5%	-18.3%	6.0%	5.5%
Cc1nc(NC(=O)COC(=O)[C@@H](NC(=O)c2ccco2)C(C)C)c(Cl)cc1Cl	-18.6	0.3	6.9%	-7.1%	·	-24.7%
Cc1ccc(/C=c2\s/c(=C(/C#N)C(=O)N3CCCC3)n(Cc3ccco3)c2=O)s1	-3.7	-11.7	-15.1%	25.1µM*	0.0%	-7.4%
COc1cc(/C=C(/C#N)c2nc3ccccc3[nH]2)ccc1OCCC(C)C	-2.2	·	·	·	·	·
Cc1c(-c2ccccc2)oc2c(C(=O)NC3CCN(Cc4ccccc4)C3)cccc2c1=O (stereo unspecified)	8.2	·	·	·	·	·
CCSC1(SCC)N=C(N)C2(C#N)C(c3ccccc3)NC3=C(CCC3)C12C#N (stereo unspecified)	-3.0	8.3	-0.6%	?	-0.9%	-43.1%
Cc1ccccc1Nc1nc(CSc2nnc(-c3ccoc3C)n2C)cs1	0.0	-1.2	-6.9%	50.1µM*	3.1%	-23.6%
COc1cc2sc3cc(NCCCN4CCOCC4)ccc3c(=O)c2cc1OC	0.4	-2.7	36.7%	-1.3%	·	21.5%
O=C(/C=C/c1ccc([N+](=O)[O-])cc1)c1cccnc1	-8.8	1.8	-4.0%	31.6µM*	0.1%	-56.9%
